Lassa entry – qHTS for Inhibitors of binding or entry into cells for Lassa Virus. Lassa virus pseudotyped entry inhibition, cell-based qHTS. Potency, µM (series often up to 49.2 µM), for the others: top-dose activity change, negative = inhibition, usual class: inhibitors. 18,000 tested, 4.1% active. AID 720533, 2013
Marburg entry – qHTS for Inhibitors of binding or entry into cells for Marburg Virus | AID 720532, 2013 | Potency, µM (top dose mostly 49.2 µM), without a hit: at the top dose activity change, negative = inhibition, most hits filed as inhibitors | Marburg virus pseudotype entry/binding inhibition, cell-based | 18,000 tested, 6.5% active
* = called active by the depositor; ? = inconclusive; . = no result given; ! = not active in a repeat; [ ] = remark or other dose. This is a sample that favours compounds with a hit; in the whole collection about 8.6% have one here. Calls follow the shape of the full dose curve; tested in HEK293 cells. % is scaled to controls: 0 for no effect and ±100 for the full control effect; potency is read from the fitted curve at half-maximal effect.

SMILES | Lassa entry | Marburg entry
CN(C)C(=O)C(CCN1CCC(O)(c2ccc(Cl)cc2)CC1)(c1ccccc1)c1ccccc1 | 25µM*! | 6.3µM*
CC(=O)[C@]1(O)CCC2C3CCC4=CC(=O)CC[C@@]4(C)C3CC[C@]21C (some centres undefined) | -7% | -6%
O=C(O)C1=CCCN(CCOC(c2ccc(C(F)(F)F)cc2)c2ccc(C(F)(F)F)cc2)C1 | -5% | 4%
O=C1NCN(c2ccccc2)C12CCN(CC1COc3ccccc3O1)CC2 (centres undefined) | 2% | -1%
C=C[C@]1(C)C[C@@H](OC(=O)CO)[C@]2(C)[C@H](C)CC[C@]3(CCC(=O)[C@H]32)[C@@H](C)[C@@H]1O | -9% | 0%
CC1(C)C(=O)C=C[C@@]2(C)C1=C(O)C(=O)[C@@]1(C)C2CC[C@@]2(C)C(c3ccoc3)C[C@H]3O[C@@]321 (some centres undefined) | 11µM* | 5µM*
C[C@@H]1CC[C@H]2C(=O)N(Cc3ccccc3)C[C@@H](O)CN2[C@@H]1c1cccc(Br)c1 | . | -22%[8.59 µM]
O=c1[nH]c2ccccc2n1C1CCN(CCCC(c2ccc(F)cc2)c2ccc(F)cc2)CC1 | 25µM*! | 14µM*
Cc1cnc(CNc2ncnc3ccc(-c4ccccc4CN(C)C)cc23)cn1 | 1% | -23%
CCc1nc(CN2CCOc3ccc(C(O)C4CCCCC4)cc3C2)c(C)[nH]1 (centres undefined) | ? | 13µM*
Cn1cc(C(=O)OCC2CCN(CCNS(C)(=O)=O)CC2)c2ccccc21 | 2% | ?
O=C1N=c2ccc(N=Cc3c(O)[nH]c4ccccc34)cc2=N1 | 12% | 16%
CN(C)CC/C=C1/c2ccccc2Sc2ccc(Cl)cc21 | ? | 18µM*
C=CCN1C[C@H](C(=O)N(CCCN(C)C)C(=O)NCC)C[C@@H]2c3cccc4[nH]cc(c34)C[C@H]21 | -12% | 7.9µM*
COc1ccccc1-c1nccc(NCc2cccc(C)c2)n1 | -19% | 13µM*
O=C(NN=C1C[C@@H](O)[C@H](O)[C@H]2[C@@H]3C(=O)N(c4cccc(Oc5ccccc5)c4)C(=O)[C@@H]3CC[C@H]12)OCc1ccccc1 | . | 4%[8.59 µM]
CCOC(=O)C(CCc1ccccc1)NC1CCc2ccccc2N(CC(=O)O)C1=O (centres undefined) | -1% | 3%
Clc1ccc2nc(-c3ccccc3)[nH]c2c1 | 8% | 17%
O=C(NN=C1C[C@@H](O)[C@H](O)[C@H]2[C@@H]3C(=O)N(C[C@@H]4CCCO4)C(=O)[C@@H]3CC[C@H]12)OCc1ccccc1 | . | 30%[8.59 µM]
CC(=O)OC1CC[C@@]2(C)C3CC[C@@]4(C)C(CC5O[C@@]6(CCC(C)CO6)C(C)C54)C3CC[C@@H]2C1 (some centres undefined) | -7% | 9%
COC(=O)C1=C[C@]2(c3ccccc3C[C@H](OC)[C@@H]2C)[C@H]2C=C[C@H]1C2 | -23%[8.59 µM] | 8%[8.59 µM]
OC(CCN1CCCCC1)(c1ccccc1)c1ccccc1 | ? | 8.9µM*
c1csc(C2(N3CCCCC3)CCCCC2)c1 | -2% | -10%
CC[C@@H]1CN2CCc3cc(OC)c(OC)cc3[C@H]2C[C@@H]1C[C@H]1NCCc2cc(OC)c(OC)cc21 | 0.32µM* | ?
Cc1ccc(C=CC2=C[C@]3(C)C[C@]2(C)[C@H](c2ccc(C)cc2)CC3=O)cc1 | -8%[8.59 µM] | -4%[8.59 µM]
SMILES | Lassa entry | Marburg entry
COC1=C[C@H](C(=O)N[C@H]2CCCC[C@H]2NC(C)=O)[C@@]2(C)Cc3ccccc3[C@@H]2CC1=O | 24%[8.59 µM] | -12%[8.59 µM]
COc1cccc([C@@H]2Oc3ccc(Br)cc3[C@H](O)[C@@H]2O)c1 | 12%[8.59 µM] | ?
COC(=O)[C@H](CC(C)C)NC(=O)c1ccc(NC[C@@H](N)CS)cc1-c1cccc2ccccc12 | 11µM* | 11µM*
CCC(=O)Oc1ccc2c(c1)CC[C@@H]1[C@@H]2CC[C@]2(C)[C@@H](OC(=O)CC)CC[C@@H]12 | -19% | 1%
CCOc1ccc(-c2nc3ccc(-c4nc5ccc(N6CCN(C)CC6)cc5[nH]4)cc3[nH]2)cc1 | ? | 10µM*
Clc1cccc(Nc2nnc(-c3ccccc3)c3ccccc23)c1 | 3.5µM* | 7.1µM*!
CCN(CC)CCOC(=O)C(C)(c1ccccc1)c1ccccc1 | ? | 28µM*
COc1ccc([C@]23Cc4cc(C#N)ccc4[C@H](O2)c2c(cc(C)n(-c4ccccc4)c2=O)O3)cc1 | 12%[8.59 µM] | 2%[8.59 µM]
COc1cccc(-n2ncc3c(NN=Cc4ccncc4)ncnc32)c1 | 50% | -20%
CSCC[C@@H]1NC(=O)[C@@H](NC(=O)[C@H](CCCNC(=N)N)NC(=O)[C@H](CC(C)C)NC(=O)[C@H](CCSC)NC(=O)[C@H](CC(=O)O)NC(=O)[C@H](Cc2ccccc2)NC(=O)[C@@H](N)CC(=O)O)CSSC[C@@H](C(=O)N[C@@H](Cc2c[nH]c3ccccc23)C(=O)N[C@@H](CCC(N)=O)C(=O)N[C@H](C(=O)O)C(C)C)NC(=O)[C@@H]2CCCN2C(=O)[C@H](CCCNC(=N)N)NC(=O)[C@H](Cc2ccc(O)cc2)NC(=O)[C@H](C(C)C)NC(=O)[C@H](CCCNC(=N)N)NC(=O)CNC(=O)[C@H](CC(C)C)NC1=O | 6% | 7%
Cc1cc2c(c(=O)o1)[C@H]1O[C@](CCCCN3C(=O)c4ccccc4C3=O)(Cc3cc(C#N)ccc31)O2 | 9%[8.59 µM] | 39%[8.59 µM]
C=CCOC(=O)N[C@@H](Cc1ccccc1)C(C(=O)OC)=C(C)NCc1ccccc1 | -22%[8.59 µM] | -11%[8.59 µM]
COc1cccc(-c2ccc3ncnc(NC4CCNCC4)c3c2)c1 | 0% | ?
COc1ccc2c(c1)[C@@]1(OCCC=C[C@@H]1C)C(=O)N2CC1CC1 | 13%[8.59 µM] | -7%[8.59 µM]
O=C1Nc2ccccc2C2(CCN(CCc3ccc(C(F)(F)F)cc3)CC2)O1 | ? | 11µM*
C[C@@H]1CC2=CCCC2[C@]2(O1)C(=O)N(Cc1ccc(F)cc1)c1cccc(Br)c12 (some centres undefined) | 5%[8.59 µM] | 8%[8.59 µM]
CC1CCC2(OC1)OC1CC3C4CC[C@@H]5CC(O)CC[C@@]5(C)C4CC(=O)[C@]3(C)C1C2C (some centres undefined) | 6% | 1%

Screening data as filed in PubChem BioAssay.
